Among the data in ChEMBL document CHEMBL3988442, “University of Dundee, Small-Polar-MMV Screening Library” (2021) are Percent Effect values, retold here.

Each structure is given as a SMILES string. In all, about 69,000 compounds went through this assay and about 420 (0.61%) showed an effect of 50% or more. For the sample, strong results were picked, then their nearest neighbours and some compounds at random.

This experiment deals with T1, Histidine--tRNA ligase (Leishmania infantum) (UniProt A4I591).
T1 sequence (whole entry): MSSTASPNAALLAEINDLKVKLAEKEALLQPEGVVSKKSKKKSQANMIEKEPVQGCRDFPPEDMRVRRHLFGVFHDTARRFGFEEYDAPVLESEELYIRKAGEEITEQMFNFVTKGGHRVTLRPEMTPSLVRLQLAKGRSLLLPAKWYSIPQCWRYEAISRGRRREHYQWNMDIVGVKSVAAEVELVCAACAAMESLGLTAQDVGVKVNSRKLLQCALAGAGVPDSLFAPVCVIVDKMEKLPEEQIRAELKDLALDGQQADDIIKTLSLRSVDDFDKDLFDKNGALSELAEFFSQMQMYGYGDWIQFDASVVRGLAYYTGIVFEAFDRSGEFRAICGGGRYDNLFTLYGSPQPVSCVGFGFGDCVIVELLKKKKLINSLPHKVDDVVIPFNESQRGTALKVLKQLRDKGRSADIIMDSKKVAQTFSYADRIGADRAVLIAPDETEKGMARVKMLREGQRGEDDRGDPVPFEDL
As to the kind of experiment: Leishmania infantum Histidine tRNA synthetase (LdHisRS). In kind it is functional. Details: scale not given: in the data most compounds retested in dose-response had high values. The conditions noted are these: 30 µM.
For `O=C1CC(c2ccc(C(=O)O)cc2)c2ncn(-c3cccc(Cl)c3)c2N1` (configuration not stated), the Percent Effect was determined as 51.7%. Take `CS(=O)(=O)N1CC[C@H]2C[C@@H](C(=O)N3CCOCC3)O[C@@H]2C1`: the Percent Effect amounted to -3.77%.

In the case of `COc1cccc(CN2CC(=O)N(c3ccccc3C)CC2C)c1OC` (configuration not stated), the Percent Effect was found to be 38.5%. The same measure for `Cc1nc([C@@H]2C[C@H]3CN(Cc4scnc4C)C[C@H]3O2)no1`: 17.1%; for `CCOC(=O)c1n[nH]cc1-c1cncn1CCCn1nc(C)cc1C`: 13.1%. In the case of `COc1cccc(N2CCN(Cc3cccc(CCN)c3)CC2=O)c1`, the Percent Effect was determined as 60.7%. With `C[C@@H]1C(=O)NC[C@H]2CN(Cc3ccc4c(c3)OCO4)C[C@H]21`, the Percent Effect worked out at 15.6%. The value for `CN(C)CCn1c(=O)oc2ccc(NC(=O)N3CCCCCC3)cc21` was 59.8%; that for `Cc1noc(C(C)Nc2ccc3oc(C)nc3c2)n1` (configuration not stated) was 106%; that for `Cc1nc(-c2ccco2)ccc1C(=O)N1CCn2c(C)nnc2C1` was 25.4%.

On to `O=C1[C@@H]2C[C@H](O)CCN2C(=O)CN1CCSc1ccccn1`, for which the Percent Effect was 17.6%. With `CN(CCCc1ccccc1)C(=O)c1ccccc1NCC(=O)O`, the Percent Effect was 16.9%. As for `Cc1cc(C(=O)N2CC[C@@H]3CN(C)S(=O)(=O)[C@@H]3CC2)no1`, the Percent Effect worked out at 9.62%. Turning to `CCC1CN(CC(=O)N2CCC2)CCN1CCOC` (configuration not stated), the Percent Effect is 28.6%. The same measure for `COc1ncc(-c2cc(NC3CCCC3)nc3[nH]ccc23)c(OC)n1`: 21.3%.

Regarding `Cc1ccc(NS(=O)(=O)c2cnn(-c3ccccc3)c2)c(C(=O)O)c1`, the Percent Effect was 69.6%.

On to `COCCN(C)C(=O)Cn1cccc(OC)c1=O`, for which the Percent Effect came out at 105%. With `CCn1nnc2c1C(COC)CN(Cc1ccco1)C2` (configuration not stated), the Percent Effect amounted to 52.8%. As to `CC(C)CCN1N=C(C(=O)N2CCCCCC2)S(=O)(=O)c2ccccc21`, the Percent Effect is 10.2%.

On to `Cc1n[nH]c(C)c1-c1cc(-c2ccc[nH]2)nc(N)c1C#N`, for which the Percent Effect came to 27.5%. The same measure for `CCc1c(C(=O)N2CCN(C)[C@@H]3CS(=O)(=O)C[C@@H]32)[nH]c2ccccc12`: 11%; for `O=C(O)c1c[nH]c2cc(NS(=O)(=O)c3cccc(F)c3F)ccc12`: 36.5%; for `COCCN1C(=O)CO[C@H]2CN(Cc3cccc(OC)c3F)C[C@@H]21`: 8.25%. In the case of `O=C(c1cnccn1)N1CCN2C[C@H](OCC3CC3)C[C@H]2C1`, the Percent Effect was 15.1%. For the compound `Cc1noc(C)c1C(=O)N1C[C@@H]2CCCO[C@@H]2[C@H](N(C)C)C1`, the Percent Effect is 7.96%.

Turning to `COc1ccc(Oc2nccc3occc23)cc1CN1CCCC1`, the Percent Effect came to 58.1%. Turning to `COC[C@@]12CC[C@@H](N3CCOCC3)C[C@H]1CCN(c1cc(C)ccn1)C2`, the Percent Effect was 19.4%.

For the compound `O=C1CC2(CCN(Cc3ccc(C(F)(F)F)nc3)CC2)CN1`, the Percent Effect was 15.4%. For the compound `CN1CCN(Cc2nc3c(s2)CCCC3)[C@H]2CS(=O)(=O)C[C@H]21`, the Percent Effect came to 18.3%. Turning to `CNc1nc(C(=O)N2C[C@H]3CC[C@@H]2CN(C2CCOCC2)C3)cs1`, the Percent Effect turned out to be 4.17%. Consider `Cc1cc(N2CCN(CCO)CC2)nc(-c2ccncc2)n1`, for which the Percent Effect was 20%. Regarding `COCCN1CC[C@@H]2O[C@@H](COCC(=O)N3CCCC3)CC[C@@H]21`, the Percent Effect was 17.1%. The same measure for `CN1C[C@@H]2CC[C@H](CC1=O)N2C(=O)c1cc2ccccc2[nH]c1=O`: 19.5%. Consider `Cn1ncc2c1NC(=O)CC2c1c(F)cccc1Cl` (configuration not stated), for which the Percent Effect stood at 20%.

Regarding `O=c1[nH]nc(CNCc2ccc(OC34CCCN(CC3)C4)cc2)[nH]1` (configuration not stated), the Percent Effect turned out to be 17.6%.

With `CCS(=O)(=O)N1CC[C@@H]2[C@@H](CCC(=O)N2CCc2ccccc2)C1`, the Percent Effect came to 9.38%.

Consider `NC[C@H]1CC[C@H](C(NC(=O)c2ccccc2)c2ccccn2)CC1` (some centres not stated), for which the Percent Effect was 22.9%. The same measure for `Cc1ccccc1CN1C[C@@H]2CC[C@H](C1)N(CC1CCC1)C2=O`: 34.4%; for `Cc1csc(CN2CC[C@H]3C(=O)N(c4cccnc4)CCO[C@H]3C2)n1`: 23.1%. As for `O=C(c1cccnc1)N1CCN2C[C@H](OCc3ccccc3)C[C@H]2C1`, the Percent Effect was 2%.

Take `CCC(C)NC(=O)c1coc(COc2cccc(F)c2)n1` (configuration not stated): the Percent Effect turned out to be 19.7%. With `Cc1cc(CN2CCc3nn(C(C)C)c(=O)cc3C2)no1`, the Percent Effect came to 26.9%. For the compound `Cc1ccc(C)c(OC(C)C(=O)NCCNc2cccnc2)c1` (configuration not stated), the Percent Effect came out at 60.6%.

As for `FC1(F)CCN(Cc2cccnc2)CC12CCN(c1ccccc1)C2` (configuration not stated), the Percent Effect was determined as 57.3%. As to `CC(O)c1cccc(-n2c(CCC(=O)O)nc3ccccc32)c1` (configuration not stated), the Percent Effect was 40%. In the case of `Cc1nn(C)cc1C(=O)N1CCC(CSc2ccccc2)C1` (configuration not stated), the Percent Effect turned out to be 11%.

In the case of `O=C1CO[C@H]2CN(S(=O)(=O)c3ccccc3)C[C@H]2N1CC1CCCCC1`, the Percent Effect stood at 27.8%.

`Cn1cccc1C(=O)N1CC[C@H]2[C@@H]1CCC(=O)N2CC1CC1`: the Percent Effect stood at 21.1%.

For `O=C([C@H]1CN(Cc2ccoc2)C[C@H]2OCC[C@@H]12)N1CCCCO1`, the Percent Effect is 22.2%. The same measure for `CS(=O)(=O)N[C@@H]1CN(C(=O)c2cccnc2)[C@@H]2CCCO[C@@H]21`: 8.26%; for `COCCN1CCCn2cnc(CN(C)C(C)C)c2C1`: 30%; for `Cc1ccccc1OCC1CCCN(c2cc(N)nc(N)n2)C1` (configuration not stated): 72.3%. As to `Cc1cccc(C(=O)N2CC[C@@H]3CN(c4ncccn4)CCO[C@@H]3C2)c1`, the Percent Effect was 10%. On to `CCN1CC2(CCOCC2)c2cc(NS(=O)(=O)CC)ccc21`, for which the Percent Effect came out at 75.2%. As for `CCCn1nc2c(cc1=O)CN(c1ncnc3sccc13)CC2`, the Percent Effect was found to be 15.3%.

`O=C(Nc1cccn(Cc2ccc(F)cc2)c1=O)c1cnc[nH]1`: the Percent Effect was determined as 27.4%.

Take `COCCC(=O)N1CC[C@@H]2O[C@@H](C)C[C@H]2C1`: the Percent Effect amounted to 15.3%.
